PubChem BioAssay

Experiment: S6 kinase pathway phospho-S6 level changes – cell-based, A549, cytoblot, luminescence, serum-stimulated, primary screen (AID 1158);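 note: serum-stimulated A549 lung adenocarcinoma cells; signal is phosphorylated S6 detected by cytoblot immunostaining with HRP secondary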
Settings: 5 h, higher = more signal

Q: Which z-score does the source give for `CCOC(=O)[C@H](Cc1ccccc1)NC(=O)CCC1CC(OC(=O)NCc2ccc3c(c2)OCO3)CC2(CCCC(COC(=O)NCCOC)O2)O1` (stereo partly specified) here?
A: 2.53

Q: For `CCOC(=O)[C@H](Cc1ccccc1)NC(=O)CCC1CC(OC(=O)NCc2ccc3c(c2)OCO3)CC2(CCCC(COC(=O)NCCCN3CCCC3=O)O2)O1` (stereo partly specified), which z-score is on record?
A: 0.125

Q: For `COC(=O)[C@H](C)NC(=O)CCC1CC(OC(=O)NCCc2ccc(F)cc2)CC2(CCCC(COC(=O)NCCOc3ccccc3)O2)O1` (stereo partly specified), which z-score is on record?
A: 0.0246

Q: Which z-score does the source give for `O=C1CCCC=C1C(O)C1CCCCC1` (stereo unspecified) here?
A: -0.178

Q: Which z-score does the source give for `CCOC(=O)NN=C1C[C@@H](O)[C@@H](O)[C@@H]2[C@@H]3C(=O)N(c4ccc(F)cc4F)C(=O)[C@@H]3CC[C@H]12` here?
A: 0.245

Q: Which z-score does the source give for `CC(=O)OC[C@H]1O[C@H](CC=NO[C@@H](C)c2cc(-c3c(C)cc(C)cc3C)no2)C=C[C@@H]1OC(C)=O` here?
A: -0.194

Q: For `CCOC(=O)CCN1C(=O)[C@H]2[C@H]3[C@H](O)[C@H](O)CC(=NO[C@@H]4O[C@H](CO)[C@@H](O)[C@H](O)[C@H]4O)[C@H]3CC[C@H]2C1=O`, which z-score is on record?
A: 0.199

Q: For `CCOC(=O)[C@H](CC(C)C)NC(=O)CCC1CC(OC(=O)NCCc2ccc(F)cc2)CC2(CCCC(COC(=O)NCc3cccc(C(F)(F)F)c3)O2)O1` (stereo partly specified), which z-score is on record?
A: -0.276

Q: For `C[C@H]1CC[C@@H](C(=O)O)N[C@@H]1c1cccc(N2CCCC2=O)c1`, which z-score is on record?
A: 0.42

Q: With `CC(=O)OC[C@H]1O[C@@H](ON=C2[C@H]3CCn4c(=O)n(-c5ccccc5)c(=O)n4[C@H]3[C@H](O)[C@@H]3O[C@H]23)[C@H](OC(C)=O)[C@@H](OC(C)=O)[C@@H]1OC(C)=O` as the compound, how does the z-score read?
A: -0.862

Q: For `CCOC(=O)[C@H](CC(C)C)NC(=O)CCC1CC(OC(=O)NCCc2ccc(F)cc2)CC2(CCCC(COC(=O)NCCCN3CCCC3=O)O2)O1` (stereo partly specified), which z-score is on record?
A: 0.181

Q: With `CC(CCC(=O)OC[C@H]1O[C@H](C#Cc2ccccc2)C=C[C@@H]1Oc1ccc(C)cc1)=NOC[C@@H](C)[C@H](OCc1ccccc1)C(C)C` as the compound, how does the z-score read?
A: -0.0916

Q: Which z-score does the source give for `CCOC(=O)[C@H](Cc1ccccc1)NC(=O)CCC1CC(OC(=O)NCc2cccc3ccccc23)CC2(CCCC(COC(=O)NCCc3ccccc3OC)O2)O1` (stereo partly specified) here?
A: -0.352

Q: Which z-score does the source give for `COC(=O)[C@H](C)NC(=O)CCC1CC(OC(=O)NCCc2ccc(F)cc2)CC2(CCCC(COC(=O)NCCc3ccccc3OC)O2)O1` (stereo partly specified) here?
A: 0.364

Q: Which z-score does the source give for `CCOC(=O)NN=C1C[C@@H](O)[C@@H](O)[C@@H]2[C@@H]3C(=O)N(C[C@@H]4CCCO4)C(=O)[C@@H]3CC[C@H]12` here?
A: 0.0411

Q: Which z-score does the source give for `CON=C1c2cc(OC)ccc2O[C@H](c2cccc(OC)c2)[C@H]1O` here?
A: 0.686

Q: For `COC(=O)[C@H](C)NC(=O)CCC1CC(OC(=O)NCc2ccc3c(c2)OCO3)CC2(CCCC(COC(=O)NCCC(C)C)O2)O1` (stereo partly specified), which z-score is on record?
A: 0.392

Q: With `C[C@H]1C=CCC(=O)OC[C@H](C)C(=O)N2CCC[C@H]2C(=O)OC1` as the compound, how does the z-score read?
A: -0.732

Q: For `CCCNC(=O)OC[C@H]1O[C@H](CCON=C2C[C@@H](O)[C@@H](O)[C@@H]3[C@@H]4C(=O)N(CC)C(=O)[C@@H]4CC[C@@H]23)C=C[C@@H]1Oc1ccc(OC)cc1`, which z-score is on record?
A: -0.432

Q: For `COC(=O)[C@@H]1CC[C@H](C)[C@@H](c2ccc(C)cc2)N1C(=O)c1ccc(C=NO[C@@H](C)c2cc(-c3c(C)cc(C)cc3C)no2)cc1`, which z-score is on record?
A: 0.677

Q: For `CC(C)(C)N1C(=O)[C@H]2[C@H]3[C@H](O)[C@H](O)CC(=NNC(=O)OCc4ccccc4)[C@H]3CC[C@H]2C1=O`, which z-score is on record?
A: 0.827

Q: Which z-score does the source give for `CO[C@@H]1COC(=O)CC=C[C@H](C)[C@H](OC)COC(=O)[C@@H]2CCCN2C(=O)CC=C[C@H]1C` here?
A: -0.0291

Q: For `Cc1cc2c(nc1C)CCCCN2CC(O)CN1CCCc2nc(-c3ccc(Br)cc3)ccc21` (stereo unspecified), which z-score is on record?
A: 0.75

Q: With `COc1ccc(O[C@H]2C=C[C@@H](C#Cc3ccccc3)O[C@@H]2CO)cc1` as the compound, how does the z-score read?
A: 0.297

Q: For `C#CCCCON=C1C[C@@H](O)[C@@H](O)[C@@H]2[C@@H]3C(=O)N(C[C@@H]4CCCO4)C(=O)[C@@H]3CC[C@H]12`, which z-score is on record?
A: 0.591

Q: Which z-score does the source give for `O=C1[C@H]2[C@H]3[C@H](O)[C@H](O)CC(=NO[C@@H]4O[C@H](CO)[C@@H](O)[C@H](O)[C@H]4O)[C@@H]3CC[C@H]2C(=O)N1c1cccc(Oc2ccccc2)c1` here?
A: -0.263

Q: For `CC#CCOCCC=C1c2ccccc2[C@@H](OC)[C@@H]1C`, which z-score is on record?
A: -0.161

Q: With `CCOC(=O)[C@H](CC(C)C)NC(=O)CCC1CC(OC(=O)NCc2ccc3c(c2)OCO3)CC2(CCCC(COC(=O)NCCOc3ccccc3)O2)O1` (stereo partly specified) as the compound, how does the z-score read?
A: 0.128

Q: Which z-score does the source give for `CON=C(C)CCN1CCCCc2nc(C)c(C)cc21` here?
A: -0.834

Q: For `C=CC[C@@H]1C=C[C@H](ON=CC[C@@H]2C=C[C@H](OC(C)=O)[C@@H](COC(C)=O)O2)[C@@H](CO)O1`, which z-score is on record?
A: 0.166

Q: With `C[C@@H]1CC[C@@H](C(=O)O)N[C@H]1c1cccc(N2CCOCC2)c1` as the compound, how does the z-score read?
A: 0.778

Q: With `CC(=O)OC[C@H]1O[C@H](CC=NOC[C@@H](O)COCc2ccco2)C=C[C@@H]1OC(C)=O` as the compound, how does the z-score read?
A: 0.0978

Q: With `CC(CCN1CCc2nc(-c3ccccc3)c(-c3ccccc3)cc2C1)=NO[C@H](C)c1cn([C@H](CO)Cc2ccccc2)nn1` as the compound, how does the z-score read?
A: -0.746

Q: For `CCOC(=O)CCN1C(=O)[C@H]2[C@H]3[C@H](O)[C@H](O)CC(=NNC(=O)OCc4ccc(OC)cc4)[C@H]3CC[C@H]2C1=O`, which z-score is on record?
A: -0.528

Q: Which z-score does the source give for `CC(=O)OC[C@H]1O[C@@H](ON=C(C)CCC(=O)OC[C@H]2O[C@H](C#Cc3ccccc3)C=C[C@@H]2Oc2ccc(C)cc2)[C@H](OC(C)=O)[C@@H](OC(C)=O)[C@@H]1OC(C)=O` here?
A: -0.635

Q: Which z-score does the source give for `O=C1CCCC=C1C(O)c1ccc([N+](=O)[O-])cc1` (stereo unspecified) here?
A: 0.317
